tim10-1 inh: growth inhibitors of tim10-1 mutant yeast; S. cerevisiae tim10-1 ts strain growth, BacTiter-Glo, 24 h; inhibition, % at 20 µM; actives 2.2% (n = 330,000);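 active = inhibition of at least 40%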;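 note: mutant grown at 25 °C; 0% = DMSO wells with yeast and 100% = wells holding no yeast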
PfHsp90 yeast 2: reduces growth (ATP signal) of yeast expressing P. falciparum Hsp90; S. cerevisiae expressing PfHsp90, BacTiter-Glo ATP, 48 h; yeast lacking PDR1 and PDR3 efflux regulators; inhibition, % at 9.4 µM; actives 0.32% (n = 310,000);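 active = every replicate shows inhibition above about 80%, whatever the replicate mean, limit read from the data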;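 note: 0% = DMSO neutral controls and 100% = 20 µM radicicol positive controls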
TIM10 inh: growth inhibitors of TIM10 yeast strain; S. cerevisiae TIM10 strain growth, BacTiter-Glo luminescence, 24 h; inhibition, % at 10 µM; actives 1.4% (n = 330,000);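 active = inhibition of 40% or more at the single tested concentration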;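 note: wild-type TIM10 isogenic control strain grown at permissive 25 °C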
NALP3 yeast inh: inhibitors of NALP3 inflammasome in yeast. Yeast reconstituted NLRP3/ASC/caspase-1, beta-gal luminescence, 24 h. actives 0.39% (n = 330,000). inhibition, % at 10 µM;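 active = inhibition of 50% or more; inactive = inhibition below 50%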;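 note: plate controls were induced DMSO wells for no effect and uninduced yeast grown without galactose for full effect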
tim23-1 inh: tim23-1 yeast growth inhibition. S. cerevisiae tim23-1 growth, BacTiter-Glo luminescence, 24 h. inhibition, % at 20 µM. actives 1.3% (n = 330,000);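 active = growth inhibition of the mutant yeast at or above 50%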;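 note: temperature-sensitive mutant grown at 25 °C; plate controls were DMSO-treated mutant yeast for no effect and medium wells lacking yeast for full effect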
SKKanGAS inh: inhibitors of SKKanGAS S. pyogenes growth in kanamycin (SK-promoter or general growth effect); BacTiter-Glo, 6 h; inhibition, % at 7.5 µM; actives 1.3% (n = 300,000);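 active = mean replicate score, as percent of positive control median, at least 50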;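 note: strain carries kanamycin resistance gene driven by streptokinase promoter and grows in 40 µg/ml kanamycin; loss of luminescence reflects streptokinase promoter inhibition or plain growth inhibition; 0% = median of DMSO wells and 100% = positive control at its reference dose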
NALP3 yeast conf: confirmation of NALP3 inhibitors in yeast. shares compounds with NALP3 yeast inh. yeast expressing human NALP3, luminescence. inhibition, % at 10 µM. actives 81% (n = 1,300). AID 435006; in the data active = inhibition above about 48%
Casp1 ASC ctr: caspase-1-ASC yeast counter-screen hit. shares compounds with NALP3 yeast inh. yeast expressing Caspase-1-ASC, luminescence counter screen. inhibition, % at 10 µM. actives 66% (n = 1,000)
NALP3 yeast rt: retest-confirmed inhibitor of NALP3 in yeast; inhibition, % at 10 µM; actives 53% (n = 1,000); AID 488794; shares compounds with NALP3 yeast inh; yeast expressing human NALP3, luminescence read-out
Numbers without * were called inactive. Rows were chosen to be rich in hits. Some 4.5% of all compounds tested hit in one or more screens of this group. Cut-off read from the data, not from the text of the source, unless noted: active = inhibition above about 50%; inactive = the rest.

How did Clc1cccc(Nc2ncnc3c2cnn3-c2ccccc2)c1 do in these assays?
tim10-1 inh: 28; PfHsp90 yeast 2: 12; TIM10 inh: -19; NALP3 yeast inh: 53*; tim23-1 inh: 15; SKKanGAS inh: 64*; NALP3 yeast conf: 61*; Casp1 ASC ctr: 46; NALP3 yeast rt: 48

How did CC1(C)[C@@H](O)CC[C@]2(C)C3C(O)C=C4[C@H]5C[C@@](C)(C(=O)O)CC[C@]5(C)CC[C@]4(C)[C@]3(C)CC[C@@H]12 (stereo not given in full) do in these assays?
tim10-1 inh: 10; TIM10 inh: 8; NALP3 yeast inh: 60*; tim23-1 inh: 8; SKKanGAS inh: 39; NALP3 yeast conf: 70*

What do the screens show for `Cn1cccc1/C=C1\Cc2ccccc2C1=O`?
tim10-1 inh: -21; PfHsp90 yeast 2: 25; TIM10 inh: 14; NALP3 yeast inh: 54*; tim23-1 inh: 25; SKKanGAS inh: 2; NALP3 yeast conf: 69*

What do the screens show for `Cc1ccnc(NC(c2ccccc2)c2ccc3cccnc3c2O)c1` (stereo not given)?
PfHsp90 yeast 2: -32

Results for COc1ccccc1C(=O)N1CCN(CCNC(=O)C(=O)Nc2ccc(Br)c(C)c2)CC1 ?
tim10-1 inh: 2; PfHsp90 yeast 2: 9; TIM10 inh: -3; NALP3 yeast inh: 12; tim23-1 inh: 7; SKKanGAS inh: -2

How did CC(=O)c1cccc(NC(=O)CSC(=O)c2ccccc2)c1 do in these assays?
tim10-1 inh: 32; TIM10 inh: 22; NALP3 yeast inh: 9; tim23-1 inh: 35; SKKanGAS inh: -2

How did Cc1ccc(NC(=S)NNC(C)(C)C)cc1 do in these assays?
tim10-1 inh: 8; PfHsp90 yeast 2: -11; TIM10 inh: 2; NALP3 yeast inh: 51*; tim23-1 inh: -4; SKKanGAS inh: 5; NALP3 yeast conf: 43; Casp1 ASC ctr: 61*; NALP3 yeast rt: 31

How did Cc1c(/C=N/O)c2ccccn2c1C(=O)c1ccc(F)cc1 do in these assays?
tim10-1 inh: 17; PfHsp90 yeast 2: 33; TIM10 inh: -12; NALP3 yeast inh: 62*; tim23-1 inh: 16; SKKanGAS inh: -1; NALP3 yeast conf: 77*; Casp1 ASC ctr: 49; NALP3 yeast rt: 44

What do the screens show for `O=C(Nc1cnc2ccccc2c1)c1ccco1`?
tim10-1 inh: -22; PfHsp90 yeast 2: -6; TIM10 inh: 15; NALP3 yeast inh: 52*; tim23-1 inh: 16; SKKanGAS inh: -5; NALP3 yeast conf: 38; Casp1 ASC ctr: 41; NALP3 yeast rt: 42

Results for COc1ccc(OCCOC(=O)CNS(=O)(=O)c2ccc(SC)c([N+](=O)[O-])c2)cc1 ?
tim10-1 inh: 6; PfHsp90 yeast 2: 20; TIM10 inh: 10; NALP3 yeast inh: 21; tim23-1 inh: 21; SKKanGAS inh: -3

Results for Oc1ccc(/C=N/n2c(-c3ccco3)csc2=Nc2cccnc2)c(O)c1 ?
tim10-1 inh: 18; TIM10 inh: 17; NALP3 yeast inh: 1; tim23-1 inh: 32; SKKanGAS inh: 6

Results for O=S(=O)(Nc1cccc2ccccc12)c1cccs1 ?
tim10-1 inh: 29; PfHsp90 yeast 2: 6; TIM10 inh: 23; NALP3 yeast inh: -17; tim23-1 inh: 24; SKKanGAS inh: -5

How did COc1cc(SC)ccc1C(=O)Nc1cccc(S(=O)(=O)NC2=NCCC2)c1 do in these assays?
tim10-1 inh: 14; PfHsp90 yeast 2: 17; TIM10 inh: 13; NALP3 yeast inh: 8; tim23-1 inh: 13

Results for FC(F)(F)c1cc(-c2ccco2)nc(NCc2cccnc2)n1 ?
tim10-1 inh: 15; PfHsp90 yeast 2: -3; TIM10 inh: 9; NALP3 yeast inh: 53*; tim23-1 inh: 3; SKKanGAS inh: 6; NALP3 yeast conf: 66*; Casp1 ASC ctr: 52*; NALP3 yeast rt: 36

How did C[C@]12CCC3C(CC[C@H]4CC(O)CC[C@]34C)C1CC/C2=N/NC(=O)c1ccncc1 (stereo not given in full) do in these assays?
tim10-1 inh: -18; PfHsp90 yeast 2: 3; TIM10 inh: -17; NALP3 yeast inh: 56*; tim23-1 inh: 8; SKKanGAS inh: 3; NALP3 yeast conf: 80*; Casp1 ASC ctr: 55*; NALP3 yeast rt: 44

Results for Cc1ccc(SCCNC(=S)Nc2cc(C)cc(C)c2)cc1 ?
tim10-1 inh: -2; PfHsp90 yeast 2: -12; TIM10 inh: 15; NALP3 yeast inh: 55*; tim23-1 inh: 7; SKKanGAS inh: 3; NALP3 yeast conf: 61*; Casp1 ASC ctr: 50*; NALP3 yeast rt: 38

What do the screens show for `CC(=O)Nc1scc(C)c1-c1nc2ccccc2s1`?
tim10-1 inh: 21; PfHsp90 yeast 2: -5; TIM10 inh: 16; NALP3 yeast inh: 30; tim23-1 inh: 7; SKKanGAS inh: -13

How did O=C(CCS(=O)(=O)Cc1ccccc1F)N1CCc2ccccc2C1 do in these assays?
tim10-1 inh: 16; PfHsp90 yeast 2: -11; TIM10 inh: 9; NALP3 yeast inh: 1; tim23-1 inh: 25; SKKanGAS inh: -5

Results for Cc1cccc(C(=O)NCC(=O)OCCOc2ccccc2Cl)c1 ?
tim10-1 inh: -5; PfHsp90 yeast 2: 9; TIM10 inh: -9; NALP3 yeast inh: 25; tim23-1 inh: 2; SKKanGAS inh: -7

How did Nc1cc(=O)[nH]n1C1CCCCC1 do in these assays?
tim10-1 inh: -6; PfHsp90 yeast 2: -13; TIM10 inh: -4; NALP3 yeast inh: 13; tim23-1 inh: 12; SKKanGAS inh: -9

What do the screens show for `Cc1ccc(NC(=O)CN2CCN(CCN=CC3=C(O)CC(C)(C)CC3=O)CC2)cc1`?
tim10-1 inh: -21; TIM10 inh: -6; NALP3 yeast inh: 55*; tim23-1 inh: -16; SKKanGAS inh: -2; NALP3 yeast conf: 58*; Casp1 ASC ctr: 36; NALP3 yeast rt: 46

What do the screens show for `CCc1sc(C(=O)Nc2nc(C)cs2)cc1C`?
tim10-1 inh: -13; PfHsp90 yeast 2: 20; TIM10 inh: -16; NALP3 yeast inh: 56*; tim23-1 inh: 29; SKKanGAS inh: 2; NALP3 yeast conf: 72*; Casp1 ASC ctr: 66*; NALP3 yeast rt: 54*

What do the screens show for `O=C(NC(=S)N1CCN(c2ccc(O)cc2)CC1)c1cccs1`?
tim10-1 inh: 16; PfHsp90 yeast 2: 2; TIM10 inh: 12; NALP3 yeast inh: 7; tim23-1 inh: 0; SKKanGAS inh: -13

How did COc1ccc(N(CC(=O)NCCSCc2ccccc2C)S(=O)(=O)c2ccccc2)cc1 do in these assays?
tim10-1 inh: 23; PfHsp90 yeast 2: 15; TIM10 inh: 9; NALP3 yeast inh: -6; tim23-1 inh: 24; SKKanGAS inh: 4

Assay outcomes (PubChem BioAssay)
